Each compound was assayed against Follistatin (Homo sapiens) (UniProt P19883) (assay: FST protein binding to printed compounds – biochemical, small-molecule microarray, 635/667 nm fluorescence, primary screen (AID 1132)). Details: 635 nm fluorescence, higher = more signal.
Follistatin (Homo sapiens), sequence (P19883 whole entry, looked up): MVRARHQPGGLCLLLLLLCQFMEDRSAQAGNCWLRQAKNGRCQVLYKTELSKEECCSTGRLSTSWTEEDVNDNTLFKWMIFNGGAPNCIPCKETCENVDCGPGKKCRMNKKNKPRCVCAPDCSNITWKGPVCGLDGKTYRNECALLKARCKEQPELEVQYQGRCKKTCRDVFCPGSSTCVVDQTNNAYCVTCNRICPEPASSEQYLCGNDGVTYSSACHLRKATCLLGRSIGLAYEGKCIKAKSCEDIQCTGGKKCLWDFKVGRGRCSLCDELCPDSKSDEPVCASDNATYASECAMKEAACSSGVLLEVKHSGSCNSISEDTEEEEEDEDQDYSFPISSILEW

Structure (SMILES)	composite z-score
CC(=O)NCCCC[C@@H]1NC(=O)[C@@H]2C[C@H](C(=O)NCCCCCCN)[C@H](c3cccc(OCCO)c3)N2C1=O	0.382
CN(C)CCCCNC(=O)[C@H]1C[C@H]2C(=O)N[C@@H](CCCC[N+](C)(C)C)C(=O)N2[C@H]1c1ccc(O)cc1	0.525
CC(C)N1CC=CC23O[C@@H]4/C=C\CCCOC(=O)C4[C@H]2C(=O)N(CCCCCCO)[C@@H]3C1=O (some centres not stated)	-1.04
O=C(CS)NCCCCCCNC(=O)[C@@H]1C[C@@H]2C(=O)NCC(=O)N2[C@@H]1c1ccc(O)cc1	0.526
COc1ccc([Si](C)(C)[C@H]2[C@H](CCO)O[C@@]3(C(=O)N(Cc4ccccc4)c4ccc(N5C(=O)c6ccccc6Oc6ccccc65)cc43)[C@@H]2C)cc1	-0.4
NC(=O)[C@H]1[C@@H]2C(=O)O[C@@H](c3ccccc3)[C@@H](c3ccccc3)N2[C@@H](c2ccc(O)cc2)[C@]12C(=O)Nc1ccccc12	-0.441
[N-]=[N+]=NCc1ccccc1[C@@H]1OC(c2ccc(OCCCO)cc2)=N[C@]1(Cc1ccccc1)C(=O)NCCN1CCOCC1	1.31
O=C1C2C=CC(C(O)c3ccc4c(c3)OCO4)N(Nc3ccccc3)C2C(=O)N1c1ccccc1 (configuration not stated)	1.03
O=C(CS)NCCCCCNC(=O)[C@@H]1C[C@@H]2C(=O)N[C@@H](Cc3ccccc3)C(=O)N2[C@@H]1c1cccc(OCCO)c1	1.39
NCCCCCNC(=O)[C@@H]1C[C@@H]2C(=O)N3CCC[C@H]3C(=O)N2[C@@H]1c1ccc(O)cc1	1.17
COc1cc(NN2C(C(O)c3ccccc3)C=CC3C(=O)N(C)C(=O)C32)cc(OC)c1OC (configuration not stated)	0.756
CC=CC(O)C1C=CC2C(=O)NC(=O)C2N1Nc1ccccn1 (configuration not stated)	1.02
COCCOC(=O)N1C(=O)[C@@]2(c3ccccc31)[C@H](c1ccccc1OCCO)N1[C@H](c3ccccc3)[C@H](c3ccccc3)OC(=O)[C@H]1[C@@H]2C(N)=O	1.4
COc1cc(NN2C(C(O)c3ccc(I)cc3)C=CC3C(=O)N(c4ccccc4)C(=O)C32)cc(OC)c1OC (configuration not stated)	1.2
[N-]=[N+]=NCc1ccccc1[C@@H]1OC(c2ccc(OCCCO)cc2)=N[C@]1(Cc1ccccc1N=[N+]=[N-])C(=O)NCCN1CCOCC1	1.39
C=C(/C(=C/C[C@H](OC(=O)c1ccncc1)c1ccccc1OCCO)c1cnc2ccccc2c1)C(C)C	1.39
C=CCNC(=O)[C@@H]1[C@H]2C(=O)O[C@H](c3ccccc3)[C@H](c3ccccc3)N2[C@H](c2ccc(OCCO)cc2)[C@@]12C(=O)N(C(=O)OCCOC)c1ccc(C#CCCO)cc12	1.33
C=C[C@H](C)[C@H](OC(=O)Nc1ccc(OC)cc1)c1ccc(OCCO)cc1	-0.617
COc1ccc(C#Cc2ccc3c(c2)[C@]2(C(=O)N3)[C@H](C(=O)N3CCCCCCC3)[C@H]3C(=O)O[C@H](c4ccccc4)[C@H](c4ccccc4)N3[C@@H]2c2ccc(O)cc2)cc1	1.31
NCCCCCNC(=O)[C@H]1C[C@H]2C(=O)N[C@@H](Cc3ccccc3)C(=O)N2[C@H]1c1ccc(O)cc1	1.4
CC(C)c1ccc(NN2C(C(O)Cc3ccccc3)C=CC3C(=O)N(c4ccccc4)C(=O)C32)cc1 (configuration not stated)	1.28
Cc1ccc(S[C@]2(C(=O)NCc3ccccc3)CC(=O)N(Cc3cc(C(F)(F)F)cc(C(F)(F)F)c3)[C@@H]2c2ccc(CO)cc2I)cc1	-1.18
COCCCNC(=O)[C@@]1(c2ccc([N+](=O)[O-])cc2)CC(=O)N(C(C)C)[C@@H]1c1ccc(CO)cc1	0.559
CN1C(=O)C2C=CC(C(O)c3ccc(I)cc3)N(Nc3ccccc3)C2C1=O (configuration not stated)	1.19
CCOC(=O)C1=C[C@@H](c2ccccc2)N(S(=O)(=O)c2ccc(C)cc2)[C@H]1c1ccccc1	0.379
CC1CC/C=C\[C@H]2OC34C=CCN(C(C)(C)C)C(=O)[C@H]3N(C(CO)C(C)C)C(=O)[C@@H]4C2C(=O)O1 (some centres not stated)	0.276
COC(=O)[C@@]1(Cc2ccc(F)cc2)[C@H]2c3cc(C(=O)N4CCCC4)n(CC4CC4)c3C[C@H]2CN1C(=O)c1ccccc1	1.26

The compounds below were run against Fibroblast growth factor 2 (Homo sapiens) (UniProt P09038) (assay: basic fibroblast growth factor binding to printed compounds – biochemical, small-molecule microarray, 635/667 nm fluorescence, primary screen (AID 1133)). Details: FGF2, fluorescence 635/667, higher = more signal.
Fibroblast growth factor 2 (Homo sapiens), sequence (P09038 whole entry, looked up): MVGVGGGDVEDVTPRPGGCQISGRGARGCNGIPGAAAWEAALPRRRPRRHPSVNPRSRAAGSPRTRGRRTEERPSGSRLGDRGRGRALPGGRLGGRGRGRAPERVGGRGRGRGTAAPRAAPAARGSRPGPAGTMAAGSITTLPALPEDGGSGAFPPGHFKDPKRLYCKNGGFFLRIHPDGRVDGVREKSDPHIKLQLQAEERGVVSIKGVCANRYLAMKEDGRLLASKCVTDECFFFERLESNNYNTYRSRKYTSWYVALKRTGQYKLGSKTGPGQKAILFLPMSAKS

Structure (SMILES)	composite z-score
COCCCNC(=O)[C@@H]1c2ccccc2C(=O)N(C2Cc3ccccc3C2)[C@H]1c1ccc(CO)cc1	1.35
COc1ccc([Si](C)(C)[C@H]2[C@H](CCO)O[C@@]3(C(=O)N(Cc4ccccc4)c4ccc(N5CCOC5=O)cc43)[C@@H]2C)cc1	1.11
C[C@@]12COC[C@]13C=C(Br)[C@H](C2)[C@@]1(CO1)C3=O	-0.757
Nc1cc(Br)ccc1C(=O)O	0.372
COC(=O)[C@@]1(Cc2ccccc2)[C@H]2c3cc(C(=O)N(C)C)n(CCn4cc([N+](=O)[O-])nc4C)c3C[C@H]2CN1C(=O)c1ccccc1	-0.163
C=C(/C(=C/C[C@@H](OC(C)=O)c1ccc(CO)o1)c1cc(C(=O)OC)ccc1OC)C(C)C	0.682
CC(C)C(=C=CC[C@H](O)c1cccc(OCCO)c1)CCO	0.138
C=CCN1C(=O)[C@]2(O[C@H](CCO)[C@@H]([Si](C)(C)c3ccc(OC)cc3)[C@@H]2C)c2cc(NC(=O)c3ccc(OC)cc3)ccc21	1.21
CC(=O)NCCCC[C@@H]1NC(=O)[C@@H]2C[C@H](C(=O)NCCCCCCN)[C@H](c3cccc(OCCO)c3)N2C1=O	-0.0704
CN(C)CCCCNC(=O)[C@H]1C[C@H]2C(=O)N[C@@H](CCCC[N+](C)(C)C)C(=O)N2[C@H]1c1ccc(O)cc1	0.0954
CC(C)N1CC=CC23O[C@@H]4/C=C\CCCOC(=O)C4[C@H]2C(=O)N(CCCCCCO)[C@@H]3C1=O (some centres not stated)	-1.2
O=C(CS)NCCCCCCNC(=O)[C@@H]1C[C@@H]2C(=O)NCC(=O)N2[C@@H]1c1ccc(O)cc1	1.18
COc1ccc([Si](C)(C)[C@H]2[C@H](CCO)O[C@@]3(C(=O)N(Cc4ccccc4)c4ccc(N5C(=O)c6ccccc6Oc6ccccc65)cc43)[C@@H]2C)cc1	1.02
NC(=O)[C@H]1[C@@H]2C(=O)O[C@@H](c3ccccc3)[C@@H](c3ccccc3)N2[C@@H](c2ccc(O)cc2)[C@]12C(=O)Nc1ccccc12	-0.943
[N-]=[N+]=NCc1ccccc1[C@@H]1OC(c2ccc(OCCCO)cc2)=N[C@]1(Cc1ccccc1)C(=O)NCCN1CCOCC1	0.41
O=C1C2C=CC(C(O)c3ccc4c(c3)OCO4)N(Nc3ccccc3)C2C(=O)N1c1ccccc1 (configuration not stated)	-0.337
O=C(CS)NCCCCCNC(=O)[C@@H]1C[C@@H]2C(=O)N[C@@H](Cc3ccccc3)C(=O)N2[C@@H]1c1cccc(OCCO)c1	1.6
NCCCCCNC(=O)[C@@H]1C[C@@H]2C(=O)N3CCC[C@H]3C(=O)N2[C@@H]1c1ccc(O)cc1	0.428

Structure (SMILES)	composite z-score
COc1cc(NN2C(C(O)c3ccccc3)C=CC3C(=O)N(C)C(=O)C32)cc(OC)c1OC (configuration not stated)	0.216
CC=CC(O)C1C=CC2C(=O)NC(=O)C2N1Nc1ccccn1 (configuration not stated)	0.352
COCCOC(=O)N1C(=O)[C@@]2(c3ccccc31)[C@H](c1ccccc1OCCO)N1[C@H](c3ccccc3)[C@H](c3ccccc3)OC(=O)[C@H]1[C@@H]2C(N)=O	1.57
COc1cc(NN2C(C(O)c3ccc(I)cc3)C=CC3C(=O)N(c4ccccc4)C(=O)C32)cc(OC)c1OC (configuration not stated)	0.562
[N-]=[N+]=NCc1ccccc1[C@@H]1OC(c2ccc(OCCCO)cc2)=N[C@]1(Cc1ccccc1N=[N+]=[N-])C(=O)NCCN1CCOCC1	0.893
C=C(/C(=C/C[C@H](OC(=O)c1ccncc1)c1ccccc1OCCO)c1cnc2ccccc2c1)C(C)C	1.42
C=CCNC(=O)[C@@H]1[C@H]2C(=O)O[C@H](c3ccccc3)[C@H](c3ccccc3)N2[C@H](c2ccc(OCCO)cc2)[C@@]12C(=O)N(C(=O)OCCOC)c1ccc(C#CCCO)cc12	0.482
C=C[C@H](C)[C@H](OC(=O)Nc1ccc(OC)cc1)c1ccc(OCCO)cc1	-0.0943
COc1ccc(C#Cc2ccc3c(c2)[C@]2(C(=O)N3)[C@H](C(=O)N3CCCCCCC3)[C@H]3C(=O)O[C@H](c4ccccc4)[C@H](c4ccccc4)N3[C@@H]2c2ccc(O)cc2)cc1	0.709
NCCCCCNC(=O)[C@H]1C[C@H]2C(=O)N[C@@H](Cc3ccccc3)C(=O)N2[C@H]1c1ccc(O)cc1	0.169
CC(C)c1ccc(NN2C(C(O)Cc3ccccc3)C=CC3C(=O)N(c4ccccc4)C(=O)C32)cc1 (configuration not stated)	-0.0551
Cc1ccc(S[C@]2(C(=O)NCc3ccccc3)CC(=O)N(Cc3cc(C(F)(F)F)cc(C(F)(F)F)c3)[C@@H]2c2ccc(CO)cc2I)cc1	-1.45
COCCCNC(=O)[C@@]1(c2ccc([N+](=O)[O-])cc2)CC(=O)N(C(C)C)[C@@H]1c1ccc(CO)cc1	0.352
CN1C(=O)C2C=CC(C(O)c3ccc(I)cc3)N(Nc3ccccc3)C2C1=O (configuration not stated)	0.979
CCOC(=O)C1=C[C@@H](c2ccccc2)N(S(=O)(=O)c2ccc(C)cc2)[C@H]1c1ccccc1	0.466
CC1CC/C=C\[C@H]2OC34C=CCN(C(C)(C)C)C(=O)[C@H]3N(C(CO)C(C)C)C(=O)[C@@H]4C2C(=O)O1 (some centres not stated)	0.365
COC(=O)[C@@]1(Cc2ccc(F)cc2)[C@H]2c3cc(C(=O)N4CCCC4)n(CC4CC4)c3C[C@H]2CN1C(=O)c1ccccc1	0.107

Reference: PubChem BioAssay
